# Screen size: about 5,500 compounds; about 2,000 (36%) were called active. About 18% were inconclusive and are not listed. Some of the results follow. Values without a mark were called inactive. Cut-off read from the data, not from the text of the source: active = normalized growth mostly below about 0.91 (no sharp cut-off); inconclusive = no clear call, values can overlap the other calls; inactive = mostly above about 0.92.
# Assay: chemical genetic growth profiling, strain panel (AID 1159580);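 note: tested at 20 µM; growth read once vehicle control cultures reached saturation at 30 °C; 1 = growth at the plate median or of vehicle wells; lower values mean less growth of the strain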
# Details: S. cerevisiae deletion strains, growth OD
smiles,measurement,setting,value
CC1=C(/C=C/C(C)=C/C=C/C(C)=C/C=C/C=C(C)/C=C/C=C(C)/C=C/C(=O)[C@]2(C)C[C@@H](O)CC2(C)C)C(C)(C)C[C@H](O)C1,normalized growth,"locus YAL021C, strain ccr4, stronger effect = lower value",1.05
same,normalized growth,"locus YAL026C, strain drs2, stronger effect = lower value",1.06
same,normalized growth,"locus YAL030W, strain snc1, stronger effect = lower value",1.01
same,normalized growth,"locus YBL061C, strain skt5, stronger effect = lower value",1.03
same,normalized growth,"locus YBR009C, strain hhf1, stronger effect = lower value",0.996
same,normalized growth,"locus YBR023C, strain chs3, stronger effect = lower value",1.03
same,normalized growth,"locus YBR171W, strain sec66, stronger effect = lower value",1.03
same,normalized growth,"locus YBR231C, strain swc5, stronger effect = lower value",0.995
same,normalized growth,"locus YBR279W, strain paf1, stronger effect = lower value",1.05
same,normalized growth,"locus YCL011C, strain gbp2, stronger effect = lower value",1.01
same,normalized growth,"locus YCL016C, strain dcc1, stronger effect = lower value",1.02
same,normalized growth,"locus YCL069W, strain vba3, stronger effect = lower value",1.04
same,normalized growth,"locus YCR088W, strain abp1, stronger effect = lower value",1.02
same,normalized growth,"locus YDL005C, strain med2, stronger effect = lower value",1.03
same,normalized growth,"locus YDL040C, strain nat1, stronger effect = lower value",1.02
same,normalized growth,"locus YDR001C, strain nth1, stronger effect = lower value",1.02
same,normalized growth,"locus YDR069C, strain doa4, stronger effect = lower value",1.05
same,normalized growth,"locus YDR137W, strain rgp1, stronger effect = lower value",1.05
same,normalized growth,"locus YDR159W, strain sac3, stronger effect = lower value",0.98
same,normalized growth,"locus YDR195W, strain ref2",0.978
same,normalized growth,"locus YDR297W, strain sur2, stronger effect = lower value",1.02
same,normalized growth,"locus YDR334W, strain swr1, stronger effect = lower value",1.02
same,normalized growth,"locus YDR335W, strain msn5, stronger effect = lower value",1.03
same,normalized growth,"locus YDR392W, strain spt3, stronger effect = lower value",0.984
same,normalized growth,"locus YEL003W, strain gim4, stronger effect = lower value",0.997
same,normalized growth,"locus YEL037C, strain rad23, stronger effect = lower value",1.02
same,normalized growth,"locus YEL061C, strain CIN8 (second series), stronger effect = lower value",1.04
same,normalized growth,"locus YER015W, strain faa2, stronger effect = lower value",1.04
same,normalized growth,"locus YER016W, strain bim1, stronger effect = lower value",1.03
same,normalized growth,"locus YER111C, strain swi4, stronger effect = lower value",1.03
same,normalized growth,"locus YER155C, strain BEM2 (second series), stronger effect = lower value",1.03
same,normalized growth,"locus YFR010W, strain ubp6, stronger effect = lower value",1.02
same,normalized growth,"locus YGL167C, strain pmr1, stronger effect = lower value",1.03
same,normalized growth,"locus YGL173C, strain kem1, stronger effect = lower value",1
same,normalized growth,"locus YGL227W, strain vid30, stronger effect = lower value",1.02
same,normalized growth,"locus YGL240W, strain doc1, stronger effect = lower value",0.968
same,normalized growth,"locus YGL253W, strain hxk2, stronger effect = lower value",1.03
same,normalized growth,"locus YHR013C, strain ard1, stronger effect = lower value",1.03
same,normalized growth,"locus YHR027C, strain rpn1, stronger effect = lower value",1
same,normalized growth,"locus YHR030C, strain SLT2, stronger effect = lower value",0.991
same,normalized growth,"locus YHR079C, strain IRE1, stronger effect = lower value",0.987
same,normalized growth,"locus YHR142W, strain chs7, stronger effect = lower value",1.06
same,normalized growth,"locus YJL092W, strain hpr5, stronger effect = lower value",1.02
same,normalized growth,"locus YJL095W, strain BCK1 (second series), stronger effect = lower value",1.02
same,normalized growth,"locus YJL095W, strain BCK1, stronger effect = lower value",1.01
same,normalized growth,"locus YJL115W, strain asf1, stronger effect = lower value",1.02
same,normalized growth,"locus YJL129C, strain trk1, stronger effect = lower value",1.05
same,normalized growth,"locus YJL154C, strain vps35, stronger effect = lower value",1.01
same,normalized growth,"locus YJL164C, strain tpk1, stronger effect = lower value",1.02
same,normalized growth,"locus YJL166W, strain qcr8, stronger effect = lower value",1.04
same,normalized growth,"locus YJR066W, strain TOR1, stronger effect = lower value",0.942
same,normalized growth,"locus YKL160W, strain elf1, stronger effect = lower value",1.02
same,normalized growth,"locus YKR026C, strain gcn3, stronger effect = lower value",1.04
same,normalized growth,"locus YKR091W, strain srl3, stronger effect = lower value",1.01
same,normalized growth,"locus YLL001W, strain dnm1, stronger effect = lower value",1
same,normalized growth,"locus YLL026W, stronger effect = lower value",1.02
same,normalized growth,"locus YLL041C, strain sdh2, stronger effect = lower value",1.03
same,normalized growth,"locus YLR027C, strain aat2, stronger effect = lower value",1.02
same,normalized growth,"locus YLR113W, strain HOG1, stronger effect = lower value",0.991
same,normalized growth,"locus YLR221C, strain rsa3, stronger effect = lower value",1
same,normalized growth,"locus YLR258W, strain gsy2, stronger effect = lower value",1.02
same,normalized growth,"locus YLR262C, strain YPT6 (second series), stronger effect = lower value",1.02
same,normalized growth,"locus YLR320W, strain mms22, stronger effect = lower value",0.981
same,normalized growth,"locus YLR342W, strain FKS1, stronger effect = lower value",1.04
same,normalized growth,"locus YLR357W, strain rsc2, stronger effect = lower value",1.06
same,normalized growth,"locus YLR370C, strain arc18, stronger effect = lower value",1.02
same,normalized growth,"locus YLR384C, strain iki3, stronger effect = lower value",1.01
same,normalized growth,"locus YML120C, strain ndi1, stronger effect = lower value",0.986
same,normalized growth,"locus YMR058W, strain fet3, stronger effect = lower value",1.05
same,normalized growth,"locus YMR125W, strain sto1, stronger effect = lower value",1.02
same,normalized growth,"locus YMR129W, stronger effect = lower value",1.02
same,normalized growth,"locus YMR205C, strain PFK2, stronger effect = lower value",0.995
same,normalized growth,"locus YMR231W, strain pep5, stronger effect = lower value",1.04
same,normalized growth,"locus YNL071W, strain lat1, stronger effect = lower value",1.03
same,normalized growth,"locus YNL183C, strain NPR1, stronger effect = lower value",0.944
same,normalized growth,"locus YNL209W, strain ssb2, stronger effect = lower value",1.02
same,normalized growth,"locus YNL248C, strain rpa49, stronger effect = lower value",1.12 [resistant] (active)
same,normalized growth,"locus YNL322C, strain KRE1 (second series), stronger effect = lower value",1.03
same,normalized growth,"locus YNR049C, strain mso1, stronger effect = lower value",1.01
same,normalized growth,"locus YOR001W, strain rrp6, stronger effect = lower value",1.01
same,normalized growth,"locus YOR070C, strain gyp1, stronger effect = lower value",1.02
same,normalized growth,"locus YOR080W, strain dia2, stronger effect = lower value",1.03
same,normalized growth,"locus YOR083W, strain WHI5, stronger effect = lower value",0.993
same,normalized growth,"locus YOR106W, strain vam3, stronger effect = lower value",1.05
same,normalized growth,"locus YOR231W, strain MKK1, stronger effect = lower value",1.01
same,normalized growth,"locus YOR265W, strain rbl2, stronger effect = lower value",1.02
same,normalized growth,"locus YOR270C, strain vph1, stronger effect = lower value",1.16
same,normalized growth,"locus YOR290C, strain snf2, stronger effect = lower value",1.04
same,normalized growth,"locus YPL051W, strain arl3, stronger effect = lower value",1.06
same,normalized growth,"locus YPL078C, strain atp4, stronger effect = lower value",1.05
same,normalized growth,"locus YPL106C, strain sse1, stronger effect = lower value",1.05
same,normalized growth,"locus YPL240C, strain hsp82, stronger effect = lower value",1.01
same,normalized growth,"locus YPL256C, strain CLN2, stronger effect = lower value",0.995
